14 compounds from PubChem BioAssay (NCI) can be followed below.

Compounds without any hit were thinned out: in the full panel of roughly 83,000, 20% have a hit.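 Interpretation: 100, growth as untreated; towards 0, rising growth inhibition; 0, no net growth; 0 to -100, cell death. Compounds scoring below 10 were considered active.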 A number with no mark means an inactive call. Activity calls are given as the source filed them.

Among the test systems are DU-145 prostate; MALME-3M melanoma; MDA-MB-231 breast; RXF 393 renal; SF-268 CNS; SF-295 CNS; SF-539 CNS; UACC-257 melanoma; M14 melanoma.
Common to all, as to test: NCI-60 one-dose screen, 48 h (100 = growth as untreated, 0 = no growth, -100 = all killed)
Settings in all cases: 10 µM unless noted

`CC(C)c1ccc(Nc2ccc3c(OCCCN4CCN(C)CC4)cccc3n2)cc1`: the growth in the assay on DU-145 prostate is 76.1%; with MALME-3M melanoma, 39.2%; in the assay with MDA-MB-231 breast it was 51.8%; in the assay with RXF 393 renal, 48.9%; with SF-268 CNS, 71.8%; in the assay on SF-295 CNS, 38.8%. In addition, the growth was 73.5% in the assay with SF-539 CNS, 71.9% in the assay on UACC-257 melanoma and -67.6% (active) in the assay on M14 melanoma.

With `C[C@@H](Nc1ncnc2ccc(-c3cnc(N)nc3)cc12)c1ccc(F)cc1`, the growth in the assay on DU-145 prostate is 47.9%; in the assay on MALME-3M melanoma, 85.2%; in the assay with MDA-MB-231 breast it was 59.6%; in the assay on RXF 393 renal, 34.7%; with SF-268 CNS, 64.1%; in the assay with SF-295 CNS, 81.7%. Further, the growth is 95.3% with SF-539 CNS, 94.8% with UACC-257 melanoma and 82.7% in the assay on M14 melanoma.

On to `CN1[C@@H]2CC[C@H]1/C(=C\c1ccccc1)C(=O)/C2=C/c1ccccc1`, for which the growth is 14.1% in the assay on DU-145 prostate; 72.8% in the assay with MALME-3M melanoma; 47.6% with MDA-MB-231 breast; 43.4% in the assay on RXF 393 renal; 38.3% with SF-268 CNS; 32.8% with SF-295 CNS. Besides, the growth was 43.1% with SF-539 CNS, 42.8% in the assay on UACC-257 melanoma and 43.4% with M14 melanoma.

Regarding `CCOc1ccc(Nc2nc(-c3ccc4c(c3)NC(=O)CO4)cs2)cc1`, the growth in the assay on DU-145 prostate is 77.2%; in the assay on MALME-3M melanoma, 69.7%; with MDA-MB-231 breast, 58%; with RXF 393 renal it was 87.3%; with SF-268 CNS it was 87.1%; in the assay with SF-295 CNS, 158%. The growth in the assay on SF-539 CNS is 78.2%; in the assay with UACC-257 melanoma, 33%; in the assay on M14 melanoma, 68.2%.

With `COC1=CC(=O)c2ccccc2C1=O`, the growth in the assay with DU-145 prostate is 88.8%; in the assay with MALME-3M melanoma it was 72.4%; in the assay on MDA-MB-231 breast, 99.1%; in the assay with RXF 393 renal, 118%; in the assay with SF-268 CNS it was 102%; in the assay on SF-295 CNS, 104%. For the same compound, the growth with SF-539 CNS was 124%; in the assay on UACC-257 melanoma, 59.9%; with M14 melanoma it was 87.2%.

On to `Cn1c(N2NC(=O)C(N=Nc3ccc(S(N)(=O)=O)cc3)C2=O)nc(-c2ccco2)c(C#N)c1=O` (stereo unspecified), for which the growth with DU-145 prostate was 95.7%; in the assay on MALME-3M melanoma it was 74.7%; in the assay on MDA-MB-231 breast, 93.8%; in the assay with RXF 393 renal it was -3.8% (active); with SF-268 CNS it was 98.8%; with SF-295 CNS, 123%. The growth with SF-539 CNS is 96.7%; in the assay with UACC-257 melanoma it was 88.7%; in the assay with M14 melanoma it was 91.9%.

As to `c1ccc(Cn2cnc3ccc(-c4nc(-c5ccc6c(c5)ncn6C5CCCCC5)cn5ccnc45)cc32)cc1`, the growth in the assay with DU-145 prostate was -28.2% (active); with MALME-3M melanoma, -15.4% (active); in the assay with MDA-MB-231 breast, -70.1% (active); in the assay with RXF 393 renal, -76.9% (active); in the assay on SF-268 CNS it was -0.106% (active); in the assay with SF-295 CNS, -81.4% (active). For the same compound, the growth in the assay on SF-539 CNS was -77.6% (active); with UACC-257 melanoma it was -32.7% (active); in the assay on M14 melanoma, -4.44% (active).

For the compound `O=C(/C=C/c1c(-c2ccc(Cl)cc2)nn(-c2ccccc2)c1C(F)(F)F)c1ccc(Cl)cc1`, the growth with DU-145 prostate was 108%; in the assay with MALME-3M melanoma, 104%; in the assay on MDA-MB-231 breast, 79.5%; in the assay with RXF 393 renal, 88.4%; with SF-268 CNS, 105%; in the assay with SF-295 CNS, 96.5%. Besides, the growth is 102% in the assay on SF-539 CNS, 104% with UACC-257 melanoma and 90.5% with M14 melanoma.

Regarding `Oc1ccc(OCCOc2ccc(O)cc2)cc1`, the growth in the assay with DU-145 prostate was 61.4%; in the assay with MALME-3M melanoma it was 62%; in the assay on MDA-MB-231 breast, 50.3%; in the assay with RXF 393 renal, 71.7%; with SF-268 CNS, 61%; in the assay on SF-295 CNS, 32.7%. The growth in the assay with SF-539 CNS was 28%; in the assay on UACC-257 melanoma, 83.8%; in the assay with M14 melanoma, 15.8%.

For `CC1(C)NCCC[C@]2(C)[C@H]3CC[C@@H]4[C@H]5[C@H](C(=O)/C=C/c6ccco6)CC[C@]5(CO)CC[C@@]4(C)[C@]3(C)CC[C@@H]12`, the growth is 97.4% in the assay on DU-145 prostate; 78.7% in the assay on MALME-3M melanoma; 96.2% in the assay on MDA-MB-231 breast; 89.2% with RXF 393 renal; 95.7% in the assay on SF-268 CNS; 113% with SF-295 CNS. Moreover, the growth in the assay on SF-539 CNS was 87.8%; with UACC-257 melanoma, 91.9%; with M14 melanoma it was 91.3%.

Turning to `Cn1c(-c2c(N)n(CCCN3CCOCC3)c3nc(C#N)c(C#N)nc23)nc2ccccc21`, the growth in the assay with DU-145 prostate was 75.3%; in the assay on MALME-3M melanoma, 48.4%; in the assay on MDA-MB-231 breast, 43.4%; with RXF 393 renal, 51.2%; in the assay on SF-268 CNS, 76.2%; in the assay on SF-295 CNS, 110%. Moreover, the growth with SF-539 CNS was 19.3%; with UACC-257 melanoma, 67.8%; in the assay with M14 melanoma, 74.2%.

Regarding `COc1cc2c3c(c4c5ccccc5[nH]c4c2c(OC)c1OC)C(=O)N(CCN1CCOCC1)C3=O`, the growth with DU-145 prostate is 66%; in the assay with MALME-3M melanoma, 78.5%; with MDA-MB-231 breast, 72.4%; in the assay on RXF 393 renal, 48.8%; in the assay with SF-268 CNS, 47.7%; in the assay on SF-295 CNS, 36.5%. Also, the growth in the assay on SF-539 CNS was 63.7%; with UACC-257 melanoma it was 70.4%; in the assay with M14 melanoma, 76%.

On to `Cc1nn(-c2ccccc2)c(Cl)c1/C=N\N=c1/sc2ccccc2n1C`, for which the growth in the assay on DU-145 prostate is 108%; in the assay with MALME-3M melanoma, 112%; in the assay on MDA-MB-231 breast, 93.2%; in the assay with RXF 393 renal it was 109%; with SF-268 CNS, 101%; in the assay with SF-295 CNS, 109%. Also, the growth in the assay with SF-539 CNS is 97.5%; in the assay with UACC-257 melanoma, 97.1%; in the assay on M14 melanoma, 99.8%.

Consider `COc1ccc(/C=C2\COc3ccc(-c4ccccc4)cc3C2=O)c(OC)c1`, for which the growth was 102% in the assay on DU-145 prostate; 91.6% with MALME-3M melanoma; 93% in the assay on MDA-MB-231 breast; 83% in the assay with RXF 393 renal; 97.7% with SF-268 CNS; 190% in the assay with SF-295 CNS. Further, the results for the growth in the assay with SF-539 CNS, in the assay on UACC-257 melanoma and in the assay on M14 melanoma were 97.3%, 82.8% and 92.6%, respectively.
